According to the supplement of paper PMC13380429:

System: Vero E6 infected with SARS-CoV-2
Assay: inhibition of SARS-CoV-2 cytopathic effect; higher = more antiviral protection, active = above 15
Settings: 48 h

Measured: inhibition of SARS-CoV-2 cytopathic effect

CC(NCCC(c1ccccc1)c1ccccc1)c1ccccc1 (stereo not given) [fendiline]
inactive: 1 nM 0.75% | 8.33 nM 2.18% | 100 nM -0.68% | 833.33 nM -4.72% | 10000 nM 11.9%

C[C@H]1CNCCCN1S(=O)(=O)c1cccc2cncc(F)c12 [ripasudil]
inactive: 1 nM -0.82% | 8.33 nM 0.41% | 100 nM -1.45% | 833.33 nM -1.5% | 10000 nM -5.58%

C[C@H](N/C(=N/C#N)Nc1cccc2ncccc12)c1ccccc1
inactive: 1 nM -1.75% | 8.33 nM -2.48% | 100 nM -3.44% | 833.33 nM 1.32% | 10000 nM 1.97%

CC(C)c1cnn2c(NCc3ccccc3)cc(NCCCCCCN)nc12
inactive: 1 nM 2.49% | 8.33 nM -1.33% | 100 nM -2.16% | 833.33 nM 1.83% | 10000 nM -12.8%

CC[C@H]1OC(=O)[C@H](C)C(=O)[C@H](C)[C@@H](O[C@@H]2O[C@H](C)C[C@H](N(C)C)[C@H]2O)[C@](C)(OC)C[C@@H](C)C(=O)[C@H](C)[C@H]2N(CCCCn3cnc(-c4cccnc4)c3)C(=O)O[C@]12C [telithromycin]
inactive: 1 nM -2.13% | 8.33 nM -0.46% | 100 nM -1.7% | 833.33 nM 0.65% | 10000 nM -0.07%

Cc1ncc([N+](=O)[O-])n1CC(O)CCl (stereo not given) [ornidazole]
inactive: 1 nM -2.81% | 8.33 nM 0.99% | 100 nM 1.14% | 833.33 nM -1.29% | 10000 nM 1.51%

COC(=O)[C@@H]1[C@H]2C[C@H]3c4[nH]c5ccccc5c4CCN3C[C@@H]2CC[C@@H]1O [yohimbine]
inactive: 1 nM 0.18% | 8.33 nM 2.4% | 100 nM 1.41% | 833.33 nM -1.6% | 10000 nM -0.14%
